Reference: ChEMBL document CHEMBL3988442, “University of Dundee, Small-Polar-MMV Screening Library” (2021)
For part of these data: Results with a measured potency or affinity are listed apart.

Tests used:
Parameters in all cases: scale not given: direction of the effect not stated beside the values
[1] = biological target: Protein translocase subunit SecA (Escherichia coli (strain K12)) (UniProt P10408); experiment: Assay to Identify E. coli SecA ATPase Inhibitors; type: functional; details: 30 µM
[2] = biological target: T1, Ubiquitin-activating enzyme e1, putative (Leishmania donovani (strain BPK282A1)) (UniProt E9BSI1); experiment: Leishmania donovani Ubiquitin Activating Enzyme (LdE1); type: functional; details: 30 µM
T1 sequence (whole entry): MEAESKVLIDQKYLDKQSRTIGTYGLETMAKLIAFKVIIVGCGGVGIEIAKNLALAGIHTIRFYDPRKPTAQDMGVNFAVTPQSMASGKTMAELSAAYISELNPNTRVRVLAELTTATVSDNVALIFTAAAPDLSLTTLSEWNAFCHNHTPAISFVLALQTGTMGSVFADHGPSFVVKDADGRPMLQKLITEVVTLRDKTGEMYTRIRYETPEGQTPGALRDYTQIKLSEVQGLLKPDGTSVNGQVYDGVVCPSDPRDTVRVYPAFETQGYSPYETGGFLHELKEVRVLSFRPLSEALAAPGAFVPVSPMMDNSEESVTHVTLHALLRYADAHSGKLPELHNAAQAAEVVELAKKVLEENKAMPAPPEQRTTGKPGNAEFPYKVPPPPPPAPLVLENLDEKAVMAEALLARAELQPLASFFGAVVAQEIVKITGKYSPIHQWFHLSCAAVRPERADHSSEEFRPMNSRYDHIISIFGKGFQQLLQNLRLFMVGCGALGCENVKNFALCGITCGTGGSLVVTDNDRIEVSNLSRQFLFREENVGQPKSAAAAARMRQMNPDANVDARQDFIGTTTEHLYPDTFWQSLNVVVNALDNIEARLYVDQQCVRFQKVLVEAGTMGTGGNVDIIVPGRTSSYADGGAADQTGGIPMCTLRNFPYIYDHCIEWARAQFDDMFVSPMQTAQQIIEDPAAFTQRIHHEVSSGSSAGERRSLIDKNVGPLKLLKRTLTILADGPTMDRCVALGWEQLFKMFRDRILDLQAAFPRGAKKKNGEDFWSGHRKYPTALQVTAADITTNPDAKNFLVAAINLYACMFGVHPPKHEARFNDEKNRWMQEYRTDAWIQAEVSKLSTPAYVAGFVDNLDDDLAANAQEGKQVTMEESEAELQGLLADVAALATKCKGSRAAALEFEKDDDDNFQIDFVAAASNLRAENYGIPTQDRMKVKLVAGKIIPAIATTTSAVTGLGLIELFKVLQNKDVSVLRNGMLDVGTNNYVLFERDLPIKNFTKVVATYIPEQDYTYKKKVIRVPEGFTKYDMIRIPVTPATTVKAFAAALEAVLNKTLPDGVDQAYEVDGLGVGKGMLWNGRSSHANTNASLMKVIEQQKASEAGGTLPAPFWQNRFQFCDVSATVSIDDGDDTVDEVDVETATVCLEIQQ

[3] = biological target: Sialic acid-binding Ig-like lectin 9 (Homo sapiens) (UniProt Q9Y336); experiment: Hs-Siglec9 ALPHAscreen SOP 20170721; details: 10 µM
Trypanosoma cruzi = experiment: Trypanosoma cruzi phosphomannomutase and mannose-1-phosphate guanylyltransferase assay; type: functional; details: 10 µM
[4] = biological target: T2, Arginase-2, mitochondrial (Homo sapiens) (UniProt P78540); experiment: in vitro enzyme assay to detect the production of urea directly proportional to the activity of Arginase II; type: functional; details: 33.3 µM; further: in the data most compounds retested in dose-response had high values
T2 sequence (whole entry): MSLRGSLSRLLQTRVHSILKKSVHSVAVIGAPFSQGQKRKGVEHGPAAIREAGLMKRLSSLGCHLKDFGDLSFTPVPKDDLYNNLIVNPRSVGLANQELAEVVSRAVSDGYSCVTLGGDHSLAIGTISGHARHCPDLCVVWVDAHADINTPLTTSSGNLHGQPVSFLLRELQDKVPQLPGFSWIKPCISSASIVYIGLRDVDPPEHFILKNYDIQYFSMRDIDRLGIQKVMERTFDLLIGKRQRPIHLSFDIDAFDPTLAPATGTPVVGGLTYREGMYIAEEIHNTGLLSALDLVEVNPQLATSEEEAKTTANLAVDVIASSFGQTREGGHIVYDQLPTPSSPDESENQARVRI

[5] = biological target: T3, Proteasome subunit beta (Trypanosoma cruzi) (UniProt O96673); experiment: Trypanosoma cruzi proteasome chymotrypsin-like activity (TcProtChymo) assay.; further: in the data most compounds retested in dose-response had high values; type: functional; details: 9.37 µM
T3 sequence (whole entry): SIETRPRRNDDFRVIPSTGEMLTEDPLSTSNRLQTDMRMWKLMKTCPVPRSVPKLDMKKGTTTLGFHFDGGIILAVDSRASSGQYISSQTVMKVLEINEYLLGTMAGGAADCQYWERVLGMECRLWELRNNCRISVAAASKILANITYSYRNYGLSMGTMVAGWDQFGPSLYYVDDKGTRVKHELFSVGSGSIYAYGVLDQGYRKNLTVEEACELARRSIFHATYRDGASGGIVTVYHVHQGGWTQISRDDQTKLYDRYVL

Homo sapiens = species: Homo sapiens; experiment: To identify inhibition of the IFN signalling (Jak-Stat) pathway via expression of an eGFP reporter gene under the control of an IFN-stimulated response element (ISRE) containing MxA promoter.; type: functional; details: 30 µM
[6] = biological target: T4, Tyrosyl-tRNA synthetase, putative (Trypanosoma cruzi (strain CL Brener)) (UniProt Q4DSP6); experiment: Trypanosoma cruzi tyrosyl tRNA synthetase (TcYRS) _High Tyrosine SOP; type: functional; details: 30 µM; further: in the data most compounds retested in dose-response had high values
T4 sequence (whole entry): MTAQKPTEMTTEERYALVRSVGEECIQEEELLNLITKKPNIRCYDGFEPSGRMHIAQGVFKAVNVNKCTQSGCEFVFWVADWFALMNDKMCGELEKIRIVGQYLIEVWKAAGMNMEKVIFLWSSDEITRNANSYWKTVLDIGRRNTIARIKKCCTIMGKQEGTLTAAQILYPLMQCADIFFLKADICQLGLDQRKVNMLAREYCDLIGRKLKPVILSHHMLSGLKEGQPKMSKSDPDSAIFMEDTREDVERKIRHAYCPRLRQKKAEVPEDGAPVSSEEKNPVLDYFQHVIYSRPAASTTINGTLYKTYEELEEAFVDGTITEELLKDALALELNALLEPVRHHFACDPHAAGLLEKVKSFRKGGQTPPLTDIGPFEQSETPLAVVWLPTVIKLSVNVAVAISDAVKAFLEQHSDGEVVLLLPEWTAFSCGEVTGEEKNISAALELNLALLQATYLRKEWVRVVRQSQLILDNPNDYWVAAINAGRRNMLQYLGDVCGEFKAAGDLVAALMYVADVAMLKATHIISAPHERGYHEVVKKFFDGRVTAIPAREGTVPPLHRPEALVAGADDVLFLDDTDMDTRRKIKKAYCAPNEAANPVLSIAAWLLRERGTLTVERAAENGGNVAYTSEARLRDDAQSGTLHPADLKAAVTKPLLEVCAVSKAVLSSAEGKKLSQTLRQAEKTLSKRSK

[7] = biological target: T4, Tyrosyl-tRNA synthetase, putative (Trypanosoma cruzi (strain CL Brener)); experiment: Trypanosoma cruzi tyrosyl tRNA synthetase (TcYRS) SOP; type: functional; details: 30 µM
[8] = biological target: Chromo domain-containing protein 1 (Saccharomyces cerevisiae (strain ATCC 204508 / S288c) (Baker's yeast)) (UniProt P32657); experiment: ScCHD-1 Enzyme Inhibition Assay; type: functional; details: 30 µM; further: in the data most compounds retested in dose-response had high values
Sequence of Chromo domain-containing protein 1 (Saccharomyces cerevisiae (strain ATCC 204508 / S288c) (Baker's yeast)) (P32657 whole entry, the tested form may be a part): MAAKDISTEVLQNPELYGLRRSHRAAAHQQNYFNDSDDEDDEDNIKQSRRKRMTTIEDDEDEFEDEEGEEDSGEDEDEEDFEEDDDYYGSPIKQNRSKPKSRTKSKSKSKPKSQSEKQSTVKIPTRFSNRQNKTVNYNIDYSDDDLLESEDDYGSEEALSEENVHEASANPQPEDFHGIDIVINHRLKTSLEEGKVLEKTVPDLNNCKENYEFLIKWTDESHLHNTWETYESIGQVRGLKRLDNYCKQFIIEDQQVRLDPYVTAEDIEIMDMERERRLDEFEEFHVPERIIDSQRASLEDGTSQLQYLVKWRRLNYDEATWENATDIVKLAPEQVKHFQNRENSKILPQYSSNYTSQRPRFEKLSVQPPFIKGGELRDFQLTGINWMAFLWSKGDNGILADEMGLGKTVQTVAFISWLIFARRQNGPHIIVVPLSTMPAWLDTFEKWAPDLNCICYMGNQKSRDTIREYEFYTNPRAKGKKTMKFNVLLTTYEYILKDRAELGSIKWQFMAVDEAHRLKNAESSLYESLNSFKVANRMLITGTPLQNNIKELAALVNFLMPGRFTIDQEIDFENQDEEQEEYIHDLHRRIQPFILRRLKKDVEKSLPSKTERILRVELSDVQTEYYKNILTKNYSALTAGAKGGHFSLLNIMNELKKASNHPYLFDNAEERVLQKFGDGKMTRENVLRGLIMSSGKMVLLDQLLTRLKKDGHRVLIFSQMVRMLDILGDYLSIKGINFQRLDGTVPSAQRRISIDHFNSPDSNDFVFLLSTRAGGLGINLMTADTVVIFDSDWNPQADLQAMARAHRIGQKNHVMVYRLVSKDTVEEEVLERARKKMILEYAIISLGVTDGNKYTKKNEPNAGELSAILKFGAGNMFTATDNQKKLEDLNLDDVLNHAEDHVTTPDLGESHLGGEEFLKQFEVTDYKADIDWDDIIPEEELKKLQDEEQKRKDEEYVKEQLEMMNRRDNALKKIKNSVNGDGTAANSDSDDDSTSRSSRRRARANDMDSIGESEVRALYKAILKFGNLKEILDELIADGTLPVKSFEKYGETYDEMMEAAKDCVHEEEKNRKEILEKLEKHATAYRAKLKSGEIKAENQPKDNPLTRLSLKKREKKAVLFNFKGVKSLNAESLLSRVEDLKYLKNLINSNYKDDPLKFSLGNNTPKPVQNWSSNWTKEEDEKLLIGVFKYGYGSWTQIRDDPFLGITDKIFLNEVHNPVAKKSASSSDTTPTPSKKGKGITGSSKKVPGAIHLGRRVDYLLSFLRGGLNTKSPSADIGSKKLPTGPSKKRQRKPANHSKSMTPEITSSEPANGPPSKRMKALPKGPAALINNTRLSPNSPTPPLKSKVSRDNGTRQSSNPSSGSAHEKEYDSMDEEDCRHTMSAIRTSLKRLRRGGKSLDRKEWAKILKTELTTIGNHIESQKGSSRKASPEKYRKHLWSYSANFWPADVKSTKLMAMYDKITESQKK

Sequence of Sialic acid-binding Ig-like lectin 9 (Homo sapiens) (Q9Y336 whole entry): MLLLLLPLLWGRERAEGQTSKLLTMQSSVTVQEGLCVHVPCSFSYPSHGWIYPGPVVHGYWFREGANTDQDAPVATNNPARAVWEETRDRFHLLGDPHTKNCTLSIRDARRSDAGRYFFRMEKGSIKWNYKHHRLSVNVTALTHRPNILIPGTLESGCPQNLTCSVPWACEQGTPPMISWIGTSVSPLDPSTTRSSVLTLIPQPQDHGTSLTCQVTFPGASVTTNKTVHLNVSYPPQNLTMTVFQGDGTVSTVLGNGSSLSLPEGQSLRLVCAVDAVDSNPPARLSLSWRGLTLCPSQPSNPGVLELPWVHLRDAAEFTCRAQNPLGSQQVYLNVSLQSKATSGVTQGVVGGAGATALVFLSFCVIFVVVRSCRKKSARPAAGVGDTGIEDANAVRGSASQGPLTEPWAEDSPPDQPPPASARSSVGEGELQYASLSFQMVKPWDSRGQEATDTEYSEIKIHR
Sequence of Protein translocase subunit SecA (Escherichia coli (strain K12)) (P10408 whole entry): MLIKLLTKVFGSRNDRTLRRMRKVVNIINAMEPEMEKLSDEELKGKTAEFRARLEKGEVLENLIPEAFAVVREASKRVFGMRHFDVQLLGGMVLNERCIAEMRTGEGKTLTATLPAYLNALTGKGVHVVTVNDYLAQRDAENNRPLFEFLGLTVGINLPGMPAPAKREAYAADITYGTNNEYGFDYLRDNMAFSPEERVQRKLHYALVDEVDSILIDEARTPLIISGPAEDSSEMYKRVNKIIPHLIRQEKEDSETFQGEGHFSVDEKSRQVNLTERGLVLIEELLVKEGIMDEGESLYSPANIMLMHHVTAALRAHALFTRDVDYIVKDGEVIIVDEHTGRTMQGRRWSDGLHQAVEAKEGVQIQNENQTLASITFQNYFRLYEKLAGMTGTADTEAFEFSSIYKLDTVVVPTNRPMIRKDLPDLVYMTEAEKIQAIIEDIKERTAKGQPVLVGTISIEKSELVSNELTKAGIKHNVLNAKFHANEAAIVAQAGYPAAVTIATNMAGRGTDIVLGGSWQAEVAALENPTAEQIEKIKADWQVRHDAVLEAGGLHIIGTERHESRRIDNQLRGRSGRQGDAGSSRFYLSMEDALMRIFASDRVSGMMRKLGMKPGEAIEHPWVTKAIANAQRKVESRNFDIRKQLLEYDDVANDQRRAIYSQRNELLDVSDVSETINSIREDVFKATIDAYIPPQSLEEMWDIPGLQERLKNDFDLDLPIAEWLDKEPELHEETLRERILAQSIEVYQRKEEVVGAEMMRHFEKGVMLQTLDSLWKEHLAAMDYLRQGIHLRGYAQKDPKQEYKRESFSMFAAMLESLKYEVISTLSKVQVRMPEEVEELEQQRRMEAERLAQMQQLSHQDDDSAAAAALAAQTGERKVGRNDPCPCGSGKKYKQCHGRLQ

Row | Compound | Percent Effect [1] [%] | Percent Effect [2] [%] | Percent Effect [3] [%] | Percent Effect (Trypanosoma cruzi) [%] | Percent Effect [4] [%] | Percent Effect [5] [%] | Percent Effect (Homo sapiens) [%] | Percent Effect [6] [%] | Percent Effect [7] [%] | Percent Effect [8] [%]
1 | CCc1ncc(C(=O)N2CCOCC2c2c(C)n[nH]c2C)s1 (stereo not given) | -0.434 | 10.3 | -1.82 | 7.23 | 0.41 | 1.11 | -6.48 | -0.478 | 8.43 | -1.09
2 | Fc1cccnc1CN1CCCCC1c1ccn2ccnc2n1 (stereo not given) | -5.06 | 22.7 | -2.65 | 1.77 | -1.33 | 11.8 | 14 | 8.47 | 22.5 | -27.9
3 | CN(C)CC1CN(Cc2nnc(-c3ccccc3Cl)o2)CCO1 (stereo not given) | -1.11 | 13.3 | -7.04 | -2.81 | 1.77 | 15.7 | 9.96 | -3.68 | 0 | -11.7
4 | O=C(NCC(=O)N1CCCCC1)c1ccoc1 | 2.38 | 13 | 0.0749 | -7.46 | 2.25 | 17.2 | 18.2 | 4.9 | 18.8 | -8.97
5 | Cc1cc(C)cc(OCC(=O)NC2CCN(S(C)(=O)=O)CC2)c1 | -3.04 | 13 | -6.89 | -8.58 | -1.84 | 8.77 | 14.6 | 3.92 | 16.5 | -7.11
6 | Cc1noc(C)c1CN(C)C(=O)NC1CCN(c2ncccn2)CC1 | -4.16 | 10.3 | -17.2 | 11.7 | -0.82 | 9.64 | 13.1 | 5.26 | 20.5 | -9.27
7 | CCc1nccn1-c1cncc(C2CCCN2Cc2ccc(F)cc2)n1 (stereo not given) | -7.77 | 4 | 1.71 | 1.97 | 0.443 | -0.328 | 35.7 | 4.23 | 5 | -27.1
8 | O=C1COC2(CCN(C(=O)c3ccco3)CC2)CN1Cc1cccnc1 | -3.74 | 14.3 | -1.08 | -2.25 | -0.457 | 3.86 | -5.38 | 7.73 | 15 | -5.67
9 | O=C(N1CCCC1)N1CCC2(CCCN(CCOc3ccccc3)C2)C1 (stereo not given) | -5.49 | 16.9 | -3.35 | -2.63 | -1.37 | 12.3 | 15.5 | 1.93 | 2.5 | -13.4
10 | CCC(=O)N1CCCC1c1nccnc1Nc1nc(C)cc(C)n1 (stereo not given) | -0.0687 | 14.7 | 0.282 | 0.789 | 2.21 | 15.8 | 6.52 | 2.12 | 7.5 | -21.6
11 | CN(C)CCCn1ccnc1C1CCCN(c2cc(N)ncn2)C1 (stereo not given) | -10.5 | 2.7 | 2.22 | -3.59 | -2.45 | 4.97 | -11 | 7.98 | 4.88 | 4.53
12 | Cc1cc(NC(=O)N(CC2CCOC2)C2CC2)no1 (stereo not given) | -2.1 | 13.3 | 6.54 | 1.21 | 2.22 | 6.7 | 21.8 | 5.79 | 12.8 | -7.01
13 | O=c1c2ccccc2nc2n1C(CSc1ccc(Cl)cc1Cl)CN2 (stereo not given) | -1.78 | 19.5 | -1.05 | -1.31 | 5.94 | 13.3 | 32.9 | 1.93 | 10 | -2.41
14 | Cn1nc2c(cc1=O)CN(Cc1nc(C(C)(C)C)no1)CC2 | -2.61 | 29.3 | 6.04 | 1.41 | 4.88 | 6.19 | 21.4 | 1.58 | 2.56 | -14.7
15 | CN1CCCn2c(nc(CNC(=O)c3ccsc3)cc2=O)C1 | -0.659 | 1.3 | -2.49 | -8.28 | 6.07 | 5.56 | -5.79 | 1.58 | 5.13 | -0.931
16 | CC(C)N1CCO[C@H]2CN(C(=O)c3ccoc3)C[C@H]21 | -6.85 | 3.9 | -7.81 | -1.66 | 2.43 | 4.85 | 0.754 | 5.79 | 10.3 | 3.83
17 | COCc1c(C(=O)NC2CCCC2)nnn1-c1ccc(C)cc1 | 106 | 9.33 | -6.27 | -2.37 | 0.443 | 8.54 | 14.6 | -2.12 | 7.5 | -17.9
18 | Cc1noc(C(C)C)c1C(=O)NCCN1CCCCCC1=O | 0.794 | 20.8 | 3.57 | 1.68 | 1.02 | 14.9 | -6.97 | 6.86 | 16.5 | -7.87
19 | O=c1cc(Cn2cncn2)nc2n1CCCN(CC1CC1)C2 | -4.98 | 11.7 | -1.33 | 1.27 | -1.22 | 9.09 | -6.93 | 3.68 | 5.13 | -4.01
20 | COc1ccc(CNC(=O)N2CCC(Cc3cnn(C)c3)C2)cc1C (stereo not given) | -1.91 | 7.69 | -4.56 | 8.36 | 4.92 | 11.2 | 10.9 | 0.478 | 13.2 | -4.08
21 | COc1cc(S(=O)(=O)N2CCc3ccc(F)cc32)cc(C(=O)O)c1OC | -7.45 | 10.7 | 12.6 | -1.21 | 0 | 6.02 | 4.5 | -3.68 | -5.13 | -15.2
22 | O=C(c1cnco1)N1CCCC(Cc2nccs2)C1 (stereo not given) | -3.28 | 14.7 | 5.58 | 0.395 | 4.87 | 19.1 | -17.7 | 7.41 | 15 | -20.4
23 | COCCc1ncc(CN2CCC(Oc3ccccc3C)CC2)cn1 | -2.3 | 17.3 | 7.21 | 1.58 | -0.443 | 12.6 | 7.38 | 6.35 | 20 | -22.7
24 | Cc1noc(C2CCN(C(=O)c3ccc(N(C)C)nc3)CC2)n1 | -1.18 | 12.8 | -5.05 | 3.29 | 1.23 | -0.0853 | 13.1 | 8.13 | 20.5 | -1.36
